± gives the standard deviation of the averaged measurements. In all, about 1,600 compounds were measured (“mitochondrial oxygen consumption rate normalised to cell number, Z score over the library”: median about 0.065, lowest 2% from about -2.2 on). Only a selection was taken, and the lowest values are over-represented in it overall.
Each molecule was assayed on FaDu (assay: mitochondrial oxygen consumption rate normalised to cell number, Z score over the library; higher = higher oxygen consumption (negative = OCR reduction)). Settings: treatment time 24 h; assay medium: 5 mM galactose, 5 mM pyruvate, 4 mM glutamine; 10 µM.
Description: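 Primary screen: FaDu cells were incubated 24 h with Pharmakon 1600 / TDI oncology set compounds at 2 or 10 uM. Mitochondrial-specific OCR (basal minus 2 uM antimycin A) was measured on a Seahorse XF96 in assay medium with 5 mM galactose, 5 mM pyruvate and 4 mM glutamine, then corrected for Hoechst cell number and expressed as a Z score […]. Compounds that cut cell number by >66% were excluded. Two repeats.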
In the case of `CNC(=O)c1cc(Oc2ccc(NC(=O)Nc3ccc(Cl)c(C(F)(F)F)c3)cc2)ccn1`, the “mitochondrial oxygen consumption rate normalised” value is reported as -2.31 ± 0.25. In the case of `C#C[C@]1(OC(C)=O)CC[C@H]2[C@@H]3CCC4=CC(=NO)CC[C@@H]4[C@H]3CC[C@@]21CC` (mixture of isomers), the “mitochondrial oxygen consumption rate normalised” value is reported as 1.1 ± 0.091. For `CC(C)(C)CC(=O)OCC(=O)[C@@]1(O)CC[C@H]2[C@@H]3CCC4=CC(=O)C=C[C@]4(C)[C@H]3[C@@H](O)C[C@@]21C`, the “mitochondrial oxygen consumption rate normalised” value was -0.63 ± 0.68. `COc1cc([C@@H]2c3cc4c(cc3[C@@H](O[C@@H]3O[C@@H]5CO[C@@H](c6cccs6)O[C@H]5[C@H](O)[C@H]3O)[C@H]3COC(=O)[C@H]23)OCO4)cc(OC)c1O` was tested, and the “mitochondrial oxygen consumption rate normalised” value was -3.75 ± 0.66. In the case of `COc1cc([C@@H]2c3cc4c(cc3[C@@H](O[C@@H]3O[C@@H]5CO[C@@H](C)O[C@H]5[C@H](O)[C@H]3O)[C@H]3COC(=O)[C@H]23)OCO4)cc(OC)c1O`, the “mitochondrial oxygen consumption rate normalised” value is reported as -1.53 ± 0.61. For `COc1cc([C@@H]2c3cc4c(cc3[C@@H](O[C@@H]3O[C@@H]5CO[C@@H](C)O[C@H]5[C@H](O)[C@H]3O)[C@H]3COC(=O)[C@H]23)OCO4)cc(OC)c1O` [Etoposide], the “mitochondrial oxygen consumption rate normalised” value was -0.0499 ± 0.023. For `Nc1ccc2cc3ccc(N)cc3nc2c1`, the “mitochondrial oxygen consumption rate normalised” value was -2.55 ± 0.27. `Nc1c2ccccc2nc2ccccc12` was tested, and the “mitochondrial oxygen consumption rate normalised” value was -1.9 ± 0.35. `Cc1ccc2c(Br)cc(Br)c(OC(=O)c3ccccc3)c2n1` was tested, and the “mitochondrial oxygen consumption rate normalised” value was -2.31 ± 0.47. `O=C(Oc1cccc2cccnc12)c1ccccc1` was tested, and the “mitochondrial oxygen consumption rate normalised” value was -0.0234 ± 0.66. In the case of `O=C(OOC(=O)c1ccccc1)c1ccccc1`, the “mitochondrial oxygen consumption rate normalised” value is reported as 0.517 ± 0.52. In the case of `CCCCCCCCCCCCCCCC[N+](C)(C)CCN(Cc1ccc(OC)cc1)c1ncccn1`, the “mitochondrial oxygen consumption rate normalised” value is reported as -2.13 ± 0.31. For `CO/N=C1\C[C@]2(C[C@@H]3C[C@@H](C/C=C(\C)C[C@@H](C)/C=C/C=C4\CO[C@@H]5[C@H](O)C(C)=C[C@@H](C(=O)O3)[C@]45O)O2)O[C@H](/C(C)=C/C(C)C)[C@H]1C`, the “mitochondrial oxygen consumption rate normalised” value was -0.513 ± 0.34. In the case of `Cc1cccc(C)c1NC(=O)c1ccccc1C(=O)O`, the “mitochondrial oxygen consumption rate normalised” value is reported as -0.418 ± 1.1. `CCCCC(CC)CCC(CC(C)C)OS(=O)(=O)O` (stereo not drawn) was tested, and the “mitochondrial oxygen consumption rate normalised” value was 0.745 ± 1.4. With `O.O.O=C([O-])CN(CCN(CC(=O)[O-])CC(=O)O)CC(=O)O.[Na+].[Na+]` the “mitochondrial oxygen consumption rate normalised” value was 1.52 ± 0.75. In the case of `CC1(C)S[C@@H]2[C@H](NC(=O)Cc3ccccc3)C(=O)N2[C@H]1C(=O)O`, the “mitochondrial oxygen consumption rate normalised” value is reported as -0.601 ± 0.075. With `COC(=O)Nc1nc2cc(C(=O)c3ccc(F)cc3)ccc2[nH]1` the “mitochondrial oxygen consumption rate normalised” value was 0.265 ± 0.4. For `CC(C)(C)NC[C@H](O)c1ccc(O)c(CO)c1`, the “mitochondrial oxygen consumption rate normalised” value was 0.0168 ± 0.31. For `C[n+]1c2cc(N)ccc2cc2ccc(N)cc21`, the “mitochondrial oxygen consumption rate normalised” value was -4.5 ± 0.35. In the case of `C=CCCCCCCCCC(=O)O`, the “mitochondrial oxygen consumption rate normalised” value is reported as 1.2 ± 0.61. With `Cc1c(C)c2c(c(C)c1O)CCC(C)(CCCC(C)CCCC(C)CCCC(C)C)O2` (stereo not drawn) [alpha-TOCHOPHEROL] the “mitochondrial oxygen consumption rate normalised” value was -0.681 ± 0.38. In the case of `CC(=O)OCC(=O)[C@@]12OC(C)(C)O[C@@H]1C[C@H]1[C@@H]3C[C@H](F)C4=CC(=O)C=C[C@]4(C)[C@@]3(F)[C@@H](O)C[C@@]12C`, the “mitochondrial oxygen consumption rate normalised” value is reported as 0.605 ± 0.52.
